Data taken from ChEMBL document CHEMBL4513146, “CO-ADD screening of Karazin Kharkiv National University (Ukraine) compounds”.
Results with a measured potency or affinity are listed apart.

How the values were obtained:
Staphylococcus aureus = settings: Concentration 32 ug.mL-1;; ASSAY_TEST Inhibition of Bacterial Growth; detection method Absorption (OD600); MEDIA CAMHB; plate type 384well; NBS; CORNING #3640; time 18 hr
Escherichia coli = settings: Concentration 32 ug.mL-1;; ASSAY_TEST Inhibition of Bacterial Growth; detection method Absorption (OD600); MEDIA CAMHB; plate type 384well; NBS; CORNING #3640; time 18 hr

Row | SMILES | Inhibition (Staphylococcus aureus) [%] | Inhibition (Escherichia coli) [%]
1 | Cc1nnc2c(=O)n(CC(=O)Nc3ccc(Cl)cc3F)c3ccccc3n12 | 7.03 | -1.92
2 | CC(C)(C)Sc1ccc2nn(CC(=O)NCc3ccc(Cl)cc3)c(=O)n2n1 | 1.41 | -5.27
3 | COc1cc(NC(=O)Cn2nc3ccc(SCc4ccc(Cl)cc4)nn3c2=O)cc(OC)c1 | -3.52 | -10.62
4 | CCc1ccc(N(Cc2ccc(F)cc2)S(=O)(=O)c2cccn3c(C)nnc23)cc1 | 6.87 | -8.04
5 | Cc1ccc(-c2cc3c4nn(CC(=O)Nc5ccc6c(c5)OCO6)c(=O)n4ccn3n2)cc1C | -8.73 | -12.23
6 | COc1ccc(-c2cc3c4nnc(SCC(=O)Nc5cc(F)ccc5C)n4ccn3n2)cc1 | -23.41 | -20.36
7 | Cc1cc2nn(CC(=O)Nc3cccc(F)c3)c(=O)n2c(Nc2ccc(F)c(C)c2)n1 | -1.56 | -7.72
8 | CCCCOc1ccc(-c2cc3c4nnc(SCC(=O)Nc5ccccc5F)n4ccn3n2)cc1 | -0.1 | -3.53
9 | COc1ccc(-c2cc3c4nnc(SCC(=O)Nc5cc(Cl)ccc5C)n4ccn3n2)cc1 | -1.91 | -8.79
10 | COc1cc(NC(=O)Cn2nc3ccc(-c4ccc(Cl)cc4)nn3c2=O)cc(OC)c1 | -2.47 | -10.38
11 | CCOc1ccc(-n2ccn3c(SCC(=O)Nc4ccc(Cl)cc4)nnc3c2=O)cc1 | 4.06 | -5.21
12 | Cc1cccc(C)c1NC(=O)CSc1nnc2c3cc(-c4ccc(F)cc4)nn3ccn12 | -13.2 | -12.65
13 | Cc1ccc(NC(=O)Cn2nc3c(Sc4ccccc4)nccn3c2=O)c(Br)c1 | -10.94 | -14.81
14 | Cc1cc(F)ccc1NC(=O)Cn1nc2c(SCc3ccc(Cl)cc3)nccn2c1=O | 7.28 | -4.86
15 | CC(=O)c1cccc(NC(=O)CSc2nc3ccccc3n3c(C)nnc23)c1 | -0.38 | -4.41
16 | CC(C)(C)OC(=O)CN(c1ccc2c(c1)OCCO2)S(=O)(=O)c1ccc2nncn2c1 | 6.06 | -4.04
17 | COc1ccc(CN(c2ccc(C(C)C)cc2)S(=O)(=O)c2cccn3cnnc23)cc1 | 4.26 | 1.37
